# “And” between values parts separate entries of the source, which are not always exact repeats. Identical values can stand only once. Inconclusive results are not listed. The source made the active and inactive calls. How the source made its calls, unless noted: active means hit-call score of the fitted dose curve at least 0.9, where 1 is the maximum; inactive means score below 0.9.
# Assays:
# [1] = system: Thyroperoxidase (TPO), gene 54314; experiment: CCTE_Simmons_AUR_rTPO: CCTE's Amplex UltraRed Assay for Thyroperoxidase (TPO) Inhibition, Simmons Lab (AID 2283662; active means hit-call score of the fitted dose curve at least 0.9, where 1 is the maximum;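 further: potency for loss of signal meaning inhibition of peroxidase activity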)
# Summary of the method: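 Rat thyroid microsomes (5 ug protein) with 25 uM Amplex UltraRed and 300 uM H2O2 in 200 mM phosphate buffer, 30 min at 37C in dark; fluorescence 544/590 nm. Eight concentrations, 5 nM–87.5 uM final, 0.5% DMSO, triplicate biological replicates.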
# [2] = molecular target: Luciferin 4-monooxygenase (Photinus pyralis) (UniProt P08659); experiment: CCTE_Simmons_QuantiLum_inhib_2: CCTE's Firefly Luciferase Inhibition Assay, Simmons Lab (AID 2283767; active means hit-call score of the fitted dose curve at least 0.9, where 1 is the maximum)
# Summary of the method: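 Counter-screen for nonspecific enzyme inhibition: purified firefly luciferase incubated 30 min at 37C with chemicals up to 87.5 uM final, then luminescence measured after luciferin/dATP injection; activity fitted against DMSO baseline.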
# [3] = CCTE_Shafer_MEA_acute_firing_rate_mean: CCTE's Neural Acute Assay for Mean Firing Rate, Shafer Lab (AID 2284009);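 further: analyzed for loss of signal so actives lower firing rate relative to DMSO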
# Summary of the method: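 Read-out: well-mean spike rate (spikes/recording length/electrodes), % change from 40 min pre-dose baseline to 40 min with compound. Rat cortical cultures, DIV 13 or 15, 37 C; 0.03-40 uM; DMSO as negative control.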
# [4] = CCTE_Shafer_MEA_acute_burst_number: CCTE's Neural Acute Assay for Single-Electrode Bursts, Shafer Lab (AID 2284013)
# Summary of the method: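 Rat cortical cultures, DIV 13/15; 40 min baseline, then 40 min with compound 0.03-40 uM, 37 C. Spikes: 300-5000 Hz band-pass, threshold 8x rms noise. Readout = % change in single-electrode bursts vs baseline, loss-of-signal fit.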
# [5] = CCTE_Shafer_MEA_acute_burst_duration_mean: CCTE's Neural Acute Assay for Mean Burst Duration, Shafer Lab (AID 2284014);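 further: hits are decreases in mean burst duration relative to DMSO controls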
# Summary of the method: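 Primary rat cortical neurons on 16-electrode MEA wells, treated on DIV 13 or 15 with compound (0.03-40 uM; ≥3 wells each). 40-min baseline and 40-min exposure recordings at 37 C; percent change in mean burst duration per well versus DMSO.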
# [6] = CCTE_Shafer_MEA_acute_per_burst_spike_number_mean: CCTE's Neural Acute Assay for Average Number of Spikes Per Burst, Shafer Lab (AID 2284015);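 further: hits are decreases in mean spikes per burst versus baseline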
# Summary of the method: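 Rat primary cortical neurons on 48-well MEAs (DIV 13 or 15) were treated with 0.03-40 uM compound at 37 C. Mean spikes per burst over 40 min were recorded before and after exposure and expressed as percent change from baseline, relative to DMSO.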
# [7] = CCTE_Shafer_MEA_acute_interburst_interval_mean: CCTE's Neural Acute Assay for Mean Interburst Interval, Shafer Lab (AID 2284016);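 further: percent change of mean interburst interval versus each well's own pre-dose baseline; curves fitted for decrease in interburst interval relative to DMSO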
# Summary of the method: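 Rat primary cortical neurons on 48-well MEAs at DIV 13 or 15 were exposed acutely to 0.03-40 uM. Spikes detected at 8x rms noise, 37 C. Mean interburst interval from 40 min recordings expressed as percent change from 40 min pre-treatment baseline.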
# [8] = CCTE_Shafer_MEA_dev_network_spike_duration_std: CCTE's Neural Network Formation Assay for Standard Deviation of Network Spike Duration, Shafer Lab (AID 2284052);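 further: area under curve of spike duration SD across recording days 5 to 12; hits are decreases in network spike duration SD versus DMSO vehicle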
# Summary of the method: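 Primary rat cortical neurons on PEI-coated 16-electrode MEA wells, exposed from plating day 0 through day 12 with compound renewed at DIV 5 and 9. Network spike duration SD recorded on days 5, 7, 9, 12, collapsed as trapezoidal AUC; loss-of-signal fit versus DMSO.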
# [9] = CCTE_Shafer_MEA_dev_per_network_spike_spike_number_mean: CCTE's Neural Network Formation Assay for Mean Number of Spikes in a Network Spike, Shafer Lab (AID 2284053);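 on AC50: fitted as decrease in spikes per network spike relative to DMSO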
# Summary of the method: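 Primary rat cortical neurons on 48-well, 16-electrode MEA plates were exposed from plating to DIV 12, with dosing renewed on DIV 5 and 9. Spikes per network spike (0.05 s peak window) were recorded on DIV 5, 7, 9 and 12 and collapsed as trapezoidal AUC versus DMSO.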
# [10] = CCTE_Shafer_MEA_dev_per_network_spike_spike_percent: CCTE's Neural Network Formation Assay for Percent of Spikes in a Network Spike, Shafer Lab (AID 2284054)
# Summary of the method: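 Primary rat cortical neurons on 16-electrode MEA wells (PEI-coated, laminin at plating), exposed from day 0 with renewal at DIV 5 and 9; spikes within 0.05 s of network-spike peaks over total spikes, AUC across days 5, 7, 9, 12.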
# [11] = CCTE_Shafer_MEA_dev_LDH: CCTE's Lactate Dehydrogenase Assay for Cytotoxicity in the Neural Network Formation Assay, Shafer Lab (AID 2284068; active means hit-call score of the fitted dose curve at least 0.9, where 1 is the maximum;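 further: exposure for twelve days from plating with re-dosing on DIV 5 and 9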)
# Summary of the method: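 Primary rat cortical neurons were plated on PEI/laminin MEA plates and exposed from day 0 for twelve days, with compound renewed at DIV 5 and 9. Cytotoxicity was determined by spectrophotometric LDH assay relative to DMSO.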
# [12] = CCTE_Shafer_MEA_dev_mutual_information_norm: CCTE's Neural Network Formation Assay for Mutual Information Normalization, Shafer Lab (AID 2284091);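 on AC50: mutual information between electrodes summarised as area under curve across four recording days; potency is for a decrease in mutual information relative to DMSO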
# Summary of the method: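 Rat cortical cultures, 48-well MEA, continuous exposure DIV 0–12 with full media/compound change DIV 5 and 9. Readout: inter-electrode mutual information, AxIS adaptive spike detection; AUC across DIV 5/7/9/12 recordings; DMSO baseline, negative fitting direction.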
# [13] = CCTE_Shafer_MEA_dev_correlation_coefficient_mean: CCTE's Neural Network Formation Assay for Mean Correlation Coefficient, Shafer Lab (AID 2284093);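 on AC50: well mean pairwise spike train correlation integrated as AUC over recording days 5 to 12; potency fitted for loss of correlation relative to DMSO vehicle wells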
# Summary of the method: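 Spontaneous activity recorded on days 5, 7, 9 and 12 post-plating; pairwise spike correlations are averaged across active electrodes and collapsed to an area-under-curve. Rat cortical cultures are dosed from plating through 12 days, with compound renewed at media changes.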
# [14] = CCTE_Mundy_HCI_Cortical_Synap_Neur_Matur_NeuriteSpotCountPerNeuriteLength: CCTE's Synaptogenesis and Neurite Maturation Assay in rat cortical cells for Neurite Spot Count per Neurite Length, Mundy Lab (AID 2284210)
# Summary of the method: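 Rat primary cortical cultures, glia arrested with AraC at DIV 5, were dosed with media change at DIV 7 and fixed at DIV 12. Synaptophysin puncta per MAP2-labelled neurite length were quantified by high-content imaging versus DMSO.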
# [15] = CCTE_Mundy_HCI_Cortical_NOG_NeuriteLength: CCTE's Neurite Outgrowth Assay in rat cortical cells for Neurite Length, Mundy Lab (AID 2284213);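 on AC50: neurites imaged about 48 to 50 h after chemical exposure began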
# Summary of the method: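 Neurite length was read by high-content imaging of βIII-tubulin-labelled neurites in rat primary cortical cultures. Activity was fitted relative to DMSO.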
# [16] = CCTE_Mundy_HCI_Cortical_Synap_Neur_Matur_NeuriteLength: CCTE's Synaptogenesis and Neurite Maturation Assay in rat cortical cells for Neurite Length, Mundy Lab (AID 2284214)
# Summary of the method: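 Neurite length in rat primary cortical cultures is imaged after MAP2, synaptophysin and Hoechst staining. Dosing starts DIV 7, ending DIV 12; DMSO serves as negative control and baseline.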
# [17] = CCTE_Mundy_HCI_Cortical_Synap_Neur_Matur_NeuriteSpotCountPerNeuron: CCTE's Synaptogenesis and Neurite Maturation Assay in rat cortical cells for Neurite Spot Count per Neuron Count, Mundy Lab (AID 2284215)
# Summary of the method: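 Synapse density is scored as synaptophysin spots along neurites per neuron in fixed rat cortical neurons, measured at DIV 12 after chemical dosing at DIV 7. DMSO is the negative control and activity baseline.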
# [18] = CCTE_Mundy_HCI_Cortical_Synap_Neur_Matur_CellBodySpotCount: CCTE's Synaptogenesis and Neurite Maturation Assay in rat cortical cells for Cell Body Spot Count, Mundy Lab (AID 2284223)
# Summary of the method: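 Synapse number at neuronal cell bodies was quantified as synaptophysin puncta per neuron in rat cortical cultures exposed from DIV 7 to DIV 12. Values were normalised to DMSO.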
# [19] = CCTE_Mundy_HCI_hNP1_Pro_ResponderAvgInten: CCTE's Proliferation Assay in human neuroprogenitor cells, Mundy Lab (AID 2284224; active means hit-call score of the fitted dose curve at least 0.9, where 1 is the maximum;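 further: human neural progenitor cells hNP1 derived from WA09 embryonic stem cells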)
# Summary of the method: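 Human neuroprogenitors (hNP1, WA09 lineage) receive test chemical after 40 to 44 hours of attachment. A four-hour BrdU pulse begins twenty hours later, followed by fixation and high content imaging; signal is referenced to DMSO controls.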
# [20] = CCTE_Mundy_HCI_Cortical_NOG_NeuronCount: CCTE's Neurite Outgrowth Assay in rat cortical cells for Neuron Count, Mundy Lab (AID 2284236; active means hit-call score of the fitted dose curve at least 0.9, where 1 is the maximum;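 further: neurons counted by imaging betaIII-tubulin and Hoechst stained cortical cells; cells exposed to compound for about 48 hours before fixation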)
# Summary of the method: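 Read-out: neuron number by high-content imaging of betaIII-tubulin (Alexa Fluor-488) and Hoechst-labelled rat primary cortical cells.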
# Chain of Luciferin 4-monooxygenase (Photinus pyralis) (P08659 whole entry, looked up): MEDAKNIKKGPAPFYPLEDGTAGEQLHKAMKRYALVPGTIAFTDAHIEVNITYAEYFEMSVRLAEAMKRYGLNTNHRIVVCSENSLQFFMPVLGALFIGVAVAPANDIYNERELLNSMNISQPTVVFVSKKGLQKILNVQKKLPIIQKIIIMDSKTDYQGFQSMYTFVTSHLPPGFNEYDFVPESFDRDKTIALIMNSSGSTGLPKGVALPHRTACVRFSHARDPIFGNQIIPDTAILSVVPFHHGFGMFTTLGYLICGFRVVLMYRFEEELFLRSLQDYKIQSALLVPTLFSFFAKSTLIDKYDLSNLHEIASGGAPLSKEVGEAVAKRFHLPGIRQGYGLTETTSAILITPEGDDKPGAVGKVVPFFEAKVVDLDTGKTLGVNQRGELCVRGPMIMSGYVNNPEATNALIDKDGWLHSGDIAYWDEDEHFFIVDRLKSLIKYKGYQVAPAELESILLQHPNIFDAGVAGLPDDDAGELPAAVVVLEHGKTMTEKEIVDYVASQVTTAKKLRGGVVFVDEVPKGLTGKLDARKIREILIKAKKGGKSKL
compound,measurement,setting,value
Cc1c(N(C)CS(=O)(=O)O)c(=O)n(-c2ccccc2)n1C,AC50,[1],8.64 µM (active)
same,outcome,[2],inactive
CCN(CC)CCNC(=O)c1c(C)[nH]c(/C=C2\C(=O)Nc3ccc(F)cc32)c1C,AC50,[1],8.81 µM (active)
same,outcome,[2],inactive
CN(C)C(=O)C(CCN1CCC(O)(c2ccc(Cl)cc2)CC1)(c1ccccc1)c1ccccc1,AC50,[3],0.291 µM (active)
same,AC50,[4],0.283 µM (active)
same,AC50,[5],0.147 µM (active)
same,AC50,[6],0.165 µM (active)
same,outcome,[7],inactive
same,AC50,[8],262 nM (active) and 11.6 nM (active) and 736 nM (active)
same,AC50,[9],766 nM (active) and 44.5 nM (active) and 2.52 µM (active)
same,AC50,[10],2.31 µM (active) and 276 nM (active) and 2.68 µM (active)
same,AC50,[11],4.19 µM (active) and 2.7 µM (active) and 2.94 µM (active)
same,AC50,[12],112 nM (active) and 60.7 nM (active) and 621 nM (active)
same,AC50,[13],1.35 µM (active) and 766 nM (active) and 2.54 µM (active)
same,AC50,[14],14.9 µM (active)
same,AC50,[15],6.63 µM (active)
same,AC50,[16],3.22 µM (active)
same,AC50,[17],3 µM (active)
same,AC50,[18],16.9 µM (active)
same,AC50,[19],50 µM (active)
same,AC50,[20],12.9 µM (active)
Cc1c(O)cccc1C(=O)N[C@@H](CSc1ccccc1)[C@H](O)CN1C[C@H]2CCCC[C@H]2C[C@H]1C(=O)NC(C)(C)C,AC50,[8],1.27 µM (active)
same,AC50,[9],1.19 µM (active)
same,AC50,[10],6.35 µM (active)
same,AC50,[11],7.06 µM (active)
same,AC50,[12],772 nM (active)
same,AC50,[13],1.78 µM (active)
same,AC50,[14],6.39 µM (active)
same,AC50,[15],28.9 µM (active)
same,AC50,[16],4.56 µM (active)
same,AC50,[17],2.49 µM (active)
same,AC50,[18],6.41 µM (active)
same,AC50,[19],13.8 µM (active)
same,AC50,[20],25 µM (active)
CC1(C)S[C@@H]2[C@H](NC(=O)[C@H](N)c3ccc(O)cc3)C(=O)N2[C@H]1C(=O)O,outcome,[3],inactive
same,outcome,[4],inactive
same,outcome,[5],inactive
same,outcome,[6],inactive
same,outcome,[7],inactive
same,outcome,[8],inactive
same,outcome,[9],inactive
same,outcome,[10],inactive
same,outcome,[11],inactive
same,outcome,[12],inactive
same,outcome,[13],inactive
same,outcome,[14],inactive
same,outcome,[15],inactive
same,outcome,[16],inactive
same,outcome,[17],inactive
same,outcome,[18],inactive
same,outcome,[19],inactive
same,outcome,[20],inactive
